Screens from PubChem BioAssay.
In the library only some 12% were active in any assay of this set; here they are far more common.
G9a inh – G9a (human) methyltransferase inhibition; Q96KQ7; G9a H3K9 monomethylation, AlphaScreen, 2 h; Potency, µM (series often up to 102 µM), for the others: at the highest dose activity, negative = inhibition, usual class: inhibitors; 8.8% of 350,000 active; AID 504332; further: potency means the concentration at half of the fitted maximal effect; on the % scale 0 is the no-effect control and ±100 the full control effect; nearly all actives have a fitted effect of over 75% in size
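G9a (20 nM) was preincubated 15 min with compound, then reacted 2 h at room temperature with 500 nM biotin-H3K9 peptide and 20 µM SAM. Monomethyl-H3K9 detected by AlphaScreen using anti-H3K9me1 antibody.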
BAZ2B inh – inhibitors of human BAZ2B bromodomain; AlphaScreen BAZ2B-H3K14Ac peptide displacement; Potency, µM (top dose mostly 114 µM), for the others: at the top dose activity change, negative = inhibition, hits mostly inhibitors; 4.4% of 360,000 active; AID 504333; further: potency means the concentration at half of the fitted maximal effect; on the % scale 0 is the no-effect control and ±100 the full control effect; nearly all actives have a fitted effect of over 60% in size
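Multi-concentration screen (max 110 uM) measuring displacement of acetylated histone H3 peptide from BAZ2B by AlphaScreen, using 50 nM protein, 50 nM peptide and 10 ug/mL streptavidin donor plus Ni-chelate acceptor beads.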
JMJD2A Tudor inh – inhibitors of human JMJD2A Tudor domain; O75164; AID 504339; AlphaScreen JMJD2A-Tudor / H3K4me3 peptide binding; 4.4% of 390,000 active; Potency, µM (doses to about 114 µM), without a hit: at the top dose activity change, negative = inhibition, most hits filed as inhibitors; further: potency means the concentration at half of the fitted maximal effect; on the % scale 0 is the no-effect control and ±100 the full control effect; nearly all actives have a fitted effect of over 50% in size
Target sequence (O75164 whole entry, looked up, the tested form may be a part): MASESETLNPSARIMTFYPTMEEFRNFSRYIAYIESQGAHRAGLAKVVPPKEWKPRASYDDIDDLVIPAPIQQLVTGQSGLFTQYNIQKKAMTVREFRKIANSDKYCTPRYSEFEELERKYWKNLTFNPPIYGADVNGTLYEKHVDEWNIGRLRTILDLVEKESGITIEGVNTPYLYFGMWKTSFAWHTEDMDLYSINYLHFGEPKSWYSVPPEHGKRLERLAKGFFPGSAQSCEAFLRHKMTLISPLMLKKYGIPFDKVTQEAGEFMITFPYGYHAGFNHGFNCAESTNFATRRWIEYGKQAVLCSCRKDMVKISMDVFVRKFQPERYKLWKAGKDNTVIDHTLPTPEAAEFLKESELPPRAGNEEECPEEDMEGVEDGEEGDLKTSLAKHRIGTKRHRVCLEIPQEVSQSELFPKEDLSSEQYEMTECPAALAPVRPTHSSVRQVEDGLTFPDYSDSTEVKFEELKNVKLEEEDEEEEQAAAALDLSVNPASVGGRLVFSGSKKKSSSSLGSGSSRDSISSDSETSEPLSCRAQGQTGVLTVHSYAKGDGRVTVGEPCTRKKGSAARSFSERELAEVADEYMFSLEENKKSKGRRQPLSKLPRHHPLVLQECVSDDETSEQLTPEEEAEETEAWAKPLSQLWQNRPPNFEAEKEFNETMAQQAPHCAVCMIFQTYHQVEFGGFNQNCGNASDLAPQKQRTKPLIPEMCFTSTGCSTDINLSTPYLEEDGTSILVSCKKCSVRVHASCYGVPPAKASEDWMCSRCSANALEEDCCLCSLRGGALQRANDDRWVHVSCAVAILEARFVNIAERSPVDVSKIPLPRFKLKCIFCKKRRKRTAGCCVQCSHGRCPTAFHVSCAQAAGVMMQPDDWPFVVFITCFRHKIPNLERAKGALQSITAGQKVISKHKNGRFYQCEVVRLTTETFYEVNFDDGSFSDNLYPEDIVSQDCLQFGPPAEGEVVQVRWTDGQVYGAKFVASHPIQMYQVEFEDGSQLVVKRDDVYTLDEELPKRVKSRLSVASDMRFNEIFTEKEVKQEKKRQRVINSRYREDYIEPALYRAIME
PLK1 PBD block – inhibitors of human PLK1 polo-box domain binding; 2.8% of 360,000 active; AID 720504; P53350; Plk1 PBD binding of FITC phosphopeptide, fluorescence polarization; Potency, µM, inactives show max response, negative = inhibition, most hits filed as inhibitors; further: potency means the concentration at half of the fitted maximal effect; series mostly up to about 57 µM; on the % scale 0 is the no-effect control and ±100 the full control effect; nearly all actives have a fitted effect of over 65% in size
HP1b binding inh – HP1-beta chromodomain-methylated histone interaction inhibition. P83916. AlphaScreen HP1-beta / biotin-H3K9me3 peptide binding. Potency, µM (titrated, usually from 114 µM), for inactives: top-dose activity change, negative = inhibition, hits mostly inhibitors. 0.56% of 390,000 active; further: potency means the concentration at half of the fitted maximal effect; nearly all actives have a fitted effect of over 70% in size
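HP1-beta protein (50 nM final) preincubated 30 min at room temperature with biotinylated H3(1-18)K9me3 peptide (50 nM) in PBS pH 7.4, 0.01% Tween-20, then compound added for 30 min. AlphaScreen streptavidin donor/nickel chelate acceptor beads (10 ug/mL final), 30 min dark, luminescence read.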
PI5P4Ka inh – inhibitors of human PI5P4K alpha; P48426; PI5P4Kalpha enzyme, ADP-Glo luminescence, 60 min; active compounds read low; max response, %; 1.2% of 330,000 active; active means max response of -50% or lower; inconclusive means between -30% and -50%; inactive means -30% or higher; further: value at the top dose of about 77 µM; on the % scale 0 is the no-effect control and ±100 the full control effect
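ADP-Glo luminescence end-point after a 60 min room-temperature kinase reaction. PI5P4Kalpha and substrate in HEPES pH 7.4 buffer with EGTA, 0.1% CHAPS and 5% DMSO; ATP at 5 microM final.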
The depositor's hits bear a star; ? = inconclusive; nt = no result given; [ ] = remark or other dose. Unless noted, the call rests on the fitted dose curve; in most records, active means well fitted curve in the direction sought with a large enough effect; inconclusive means small, poorly fitted or top-dose-only effect, or another doubt; inactive means no such curve, though single readings can be large; an effect the other way counts as inactive or inconclusive.

SMILES	G9a inh	BAZ2B inh	JMJD2A Tudor inh	PLK1 PBD block	HP1b binding inh	PI5P4Ka inh
COc1cccc(CN(C)Cc2nc(C3CC3)no2)c1	21%	2%	0%	-15%	16%	-1
Cc1ccc(S(=O)(=O)c2cn(Cc3ccccc3)c3cc(N4CCOCC4)c(F)cc3c2=O)cc1	-1%[59 µM]	-2%	-24%	nt	24%	nt
Cc1ccc(C(=O)NCC(=O)Nc2ccc3c(c2)CCC3)cc1C	1%	8%	-7%	-12%	5%	2
Cc1ccc(NC(=O)C(=O)NCc2ccco2)cc1	7%[59 µM]	2%	-9%	nt	30%	nt
COC(=O)[C@@]1(Cc2ccc(OC)cc2)[C@H]2c3cc(C(=O)N4CCCC4)n(CCN4CCNC4=O)c3C[C@H]2CN1C(=O)c1ccccc1	79µM*	-11%	nt	nt	nt	nt
CCCNc1ncnc2[nH]ncc12	nt	nt	-18%	-2%	-17%	-5
N#Cc1cccc(-c2nc3cnc(Nc4ccccc4)nc3n(C[C@H]3CCCO3)c2=O)c1	0%[12.7 µM]	nt	nt	nt	nt	nt
CCC(C)(C)C1CCC(=NNS(=O)(=O)c2ccc(C)c([N+](=O)[O-])c2)CC1 (stereo not given)	13µM*	-29%	2%[57.1 µM]	-21%	39%	1
Brc1cccc(OCCCNC2CCCC2)c1	16µM*	?	16µM*	-3%	16%	1
COCCN(C(=O)c1ccc(C#N)cc1)c1c(N)n(Cc2ccccc2)c(=O)[nH]c1=O	-5%[12.7 µM]	5%	1%	2%	53%	3
CC1CCCN(CCCNC(=O)c2nn(C)c3c2CS(=O)(=O)c2ccccc2-3)C1 (stereo not given)	35%	-13%	-2%	4%	76%	-1
O=C1CCc2cc(S(=O)(=O)Nc3cccc(Cl)c3)ccc2N1	nt	nt	-11%	nt	nt	nt
O=C(NCCc1ccc2c(c1)OCCO2)c1cc(S(=O)(=O)N2CCCC2)ccc1Cl	40µM*	-15%	-15%	-1%	25%	0
Nc1ccc(N=Nc2ccccc2)c(N)n1	11µM*	?	-5%	-4%	31%	1
COCCNC(=O)C(=O)NNC(=O)COc1ccc(OC)cc1	25µM*	-38%	-7%	?	55%	1
Nc1ccc(N2CCN(CCCCN3C(=O)C4CCCN4C3=O)CC2)cc1 (stereo not given)	10µM*	?	?	-3%	-28%	-12
Cc1nc(C(=O)O)cc2c1[nH]c1ccccc12	12%[12.7 µM]	50µM*	79µM*	-4%	67%	-4
O=C(Nc1cccc(F)c1)C1CC(=O)N(c2ccc(Br)cc2)C1 (stereo not given)	-38%	-1%	-19%[11.4 µM]	30µM*	8%	-2
O=C(c1ccnc(Cl)c1)N1CCCC(Nc2ccc(F)cc2)C1 (stereo not given)	-14%	0%	-22%	7%	20%	-9
CCOC(=O)c1ccc(NC(=O)C(CC)Sc2nc3ccncc3[nH]2)cc1 (stereo not given)	-21%[59 µM]	-26%	-7%	nt	57%	nt
CSc1ccc(C2c3[nH]c4ccccc4c3CCN2C(=O)c2ccnn2C)cc1 (stereo not given)	40µM*	?	?	-10%	-5%	8
CCC(=O)Nc1sc(Cc2ccc3c(c2)OCO3)c(C)c1C(N)=O	10µM*	-32%	-23%	21µM*	-32%	-20
COc1ccc(C2c3c(oc4ccc(F)cc4c3=O)C(=O)N2Cc2ccc3c(c2)OCO3)cc1 (stereo not given)	4%[59 µM]	?	-17%	nt	53%	nt
Cc1ccc2nc(-c3ccc(C)o3)c(Nc3ccc(F)cc3)n2c1	nt	nt	-10%	nt	41%	nt
CC(=O)n1nc(-c2ccccc2)nc1NCc1ccc(F)cc1	-12%[2.33 µM]	32%	29%	-5%	118%	1
SMILES	G9a inh	BAZ2B inh	JMJD2A Tudor inh	PLK1 PBD block	HP1b binding inh	PI5P4Ka inh
Cc1ccc(OCCN2CCNCC2)c([N+](=O)[O-])c1	8.9µM*	56µM*	40µM*	?	-7%	-4
COc1ccc(C2C(C#N)=C(N)Oc3n[nH]c(C)c32)cc1CSc1ccccn1 (stereo not given)	6%[12.7 µM]	-12%	-17%[11.4 µM]	?	-11%	-17
Cc1[nH]n(-c2ccccc2)c(=O)c1N=Nc1cccc(Cl)c1	nt	22µM*	?	2%	?	0
O=C(/C=C/c1ccc(O)c(O)c1)OC(Cc1ccc(O)c(O)c1)C(=O)O (stereo not given)	3.5µM*	40µM*	13µM*	-12%	?	-10
O=C1NC(c2cccc3ccccc23)Nc2ccccc21 (stereo not given)	nt	nt	-12%	-7%	32%	8
COc1cccc(C2=CC(c3ccc(OC)c(OC)c3)NC(=S)N2)c1 (stereo not given)	nt	?	-19%	-16%	46%	1
O=C(Nc1cccc(C(F)(F)F)c1)C1CCN(S(=O)(=O)c2cccc3nsnc23)CC1	-19%[59 µM]	nt	-30%	nt	36%	nt
O=C(Nc1cccc(C(=O)Nc2ccc(S(=O)(=O)O)c3cc(S(=O)(=O)O)cc(S(=O)(=O)O)c23)c1)Nc1cccc(C(=O)Nc2ccc(S(=O)(=O)O)c3cc(S(=O)(=O)O)cc(S(=O)(=O)O)c23)c1	0.6µM*	nt	nt	nt	nt	nt
CC(NC(=O)C(=O)NCC1CCCO1)c1ccccc1 (stereo not given)	2%	-15%	-4%[57.1 µM]	-4%	28%	-4
CN=c1scc(-c2ccccc2F)n1/N=C/c1ccc[nH]1	18µM*	32µM*	50µM*	-3%	40µM*	-25
Cc1ccc2c(c1)c1nnc(SCC(=O)Nc3cccc(Cl)c3C)nc1n2CC(=O)O	?	50µM*	?	-8%	-17%	-5
COc1cccc(C(=O)Nc2ccc3nc(SCc4ccc(C)cc4)sc3c2)c1	5%[59 µM]	-16%	3%	nt	81%	nt
COc1cc(C(=O)NC(=S)Nc2ccc(Cl)cn2)cc(OC)c1OC	4%	-9%	16µM*	24µM*	-1%	-9
CC(C)S(=O)(=O)C1=NSC2=NC(=O)/C(=C\c3ccc(-c4ccccc4)o3)C(=N)N21	?	?	-26%	30µM*	1%	-102*
COc1ccccc1C(=O)Nc1ccc2c(c1)nc1n2CCN(Cc2ccccc2)C1	16µM*	-14%	-20%	-8%	9%	-11
O=C(CSc1ncnc2ccccc12)N1CCNC1=O	nt	nt	-6%	-14%	40%	1
O=C(CN1CCN(c2cnn(-c3ccccc3)c(=O)c2Cl)CC1)NC1CCS(=O)(=O)C1 (stereo not given)	45µM*	1%	-11%	0%	19%	-7
